# Measurements from PubChem BioAssay (NCATS).
# “And” between values parts separate entries of the source, which are not always exact repeats. Equal entries are not always repeated. Results filed as inconclusive are left out. The source made the active and inactive calls. Calls follow the shape of the dose curve; as a rule, active = well fitted cell-killing curve with a large enough effect; inconclusive = small, poorly fitted or top-dose-only effect, or effect the other way; inactive = no such curve, though single readings can be large or run the other way.
# Assay: Viability qHTS for spleen associated tyrosine kinase inhibitor (SYKi) naive MV4-11 cells (AID 1963823); also: nearly all actives have a fitted effect of over 40% in size
# Details: MV4-11 AML viability, CellTiter-Glo luminescence, 72 h; series mostly up to 45 µM
# Summary of the method: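 SYKi-naive MV4-11 AML cells, 500 per well, were exposed to library compounds for 72 hr at 37 C, 5% CO2. Viability was then read by CellTiter-Glo luminescence after 10 min at room temperature.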
# Potency is read from the fitted curve at half-maximal effect.
row,SMILES,Potency
1,C[C@@H](O)[C@@H](C)Oc1nc(Nc2ccc(S(=N)(=O)C3CC3)cc2)ncc1C(F)(F)F (some centres undefined),3320 nM (active)
2,COc1cc2c(Oc3ccc4[nH]c(C)cc4c3F)ccnc2cc1OCC1(N)CC1,4170 nM (active)
3,NC(=O)c1nc(F)c[nH]c1=O,inactive
4,CC(=O)OC[C@H]1O[C@@](COC(C)=O)(O[C@H]2O[C@H](COC(C)=O)[C@@H](OC(C)=O)[C@H](OC(C)=O)[C@H]2OC(C)=O)[C@@H](OC(C)=O)[C@@H]1OC(C)=O,inactive
5,Cc1c(F)ccc(C(=O)Nc2cc([N+](=O)[O-])ccc2N2CCN(C)CC2)c1Cl,1320 nM (active)
6,Cc1onc(-c2c(Cl)cccc2Cl)c1C(=O)N[C@@H]1C(=O)N2[C@@H]1SC(C)(C)[C@@H]2C(=O)O,inactive
7,COc1ccc(-c2cc(C(O)C3CCCCN3)c3ccccc3n2)cc1 (centres undefined),525 nM (active)
8,N#Cc1cc2cc(CN3CCC(Nc4ncnc5sc(CC(F)(F)F)cc45)CC3)c(O)cc2n1Cc1cn[nH]c1,742 nM (active)
9,CNCc1ccc(-c2cc(-c3nc(-c4ccc(S(=O)(=O)C(C)C)cc4)cnc3N)on2)cc1,259 nM (active)
10,C=C1/C(=C\C=C2/CCC[C@]3(C)[C@@H]([C@H](C)CCCC(C)(C)O)CC[C@@H]23)C[C@@H](O)C[C@@H]1O,18.6 nM (active)
11,CN(C)CCCSc1ccccc1NC(=O)/C=C/c1ccccc1,inactive
12,O=C1CC(c2c[nH]c3ccc(F)cc23)C(=O)N1 (centres undefined),inactive
13,Clc1ccc(-c2nc3sccn3c2/C=N/OCc2ccc(Cl)c(Cl)c2)cc1,inactive
14,CC(C)(C)NCC(O)COc1cccc2c1CCC(=O)N2 (centres undefined),inactive

# Assay: Viability qHTS for spleen associated tyrosine kinase inhibitor (SYKi) drug resistant MV4-11 cells (AID 1963824); also: nearly all actives have a fitted effect of over 35% in size
# Details: SYKi-resistant MV4-11 viability, CellTiter-Glo, 72 h; series mostly up to 45 µM
# Summary of the method: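 CellTiter-Glo luminescence, read 10 min after reagent addition, reports viability after a 72 hr compound exposure. Cells are an MV4-11 line made resistant to SYK inhibition, seeded at 500 per well onto compound-containing plates.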
row,SMILES,Potency
1,CN1CCN(c2ccc3nc(-c4c(N)c5c(F)cccc5[nH]c4=O)[nH]c3c2)CC1,16.4 nM (active) and 18.6 nM (active)
2,C[C@H]1[C@H](C)CC[C@]2(C(=O)O)CC[C@]3(C)C(=CC[C@@H]4[C@@]5(C)CC[C@H](O)C(C)(C)[C@@H]5CC[C@]43C)[C@H]12,20.9 µM (active)
3,CN1CCCN(C(=O)c2cccc(-c3ccc(/C=C4/C(=O)Nc5ccc(Cl)cc54)o3)c2)CC1,0.662 µM (active)
4,C[C@]12CCC3[C@@H](CC[C@H]4NC(=O)C=C[C@]34C)[C@@H]1CC[C@@H]2C(=O)Nc1cc(C(F)(F)F)ccc1C(F)(F)F (some centres undefined),9.34 µM (active)
5,O=C(c1ccc(F)c(F)c1Nc1ccc(I)cc1F)N1CC(O)([C@@H]2CCCCN2)C1,231 nM (active) and 296 nM (active)
6,CCS(=O)(=O)N1CCC([C@@H](C)n2c(C)c(C(=O)NCc3c(OC)cc(C)[nH]c3=O)c3ccccc32)CC1,inactive
7,CCC[C@H](N[C@H]1CCc2cc(F)cc(F)c2C1)C(=O)Nc1cn(C(C)(C)CNCC(C)(C)C)cn1,9.2 µM (active) and 6.61 µM (active)
8,CC(C)NC[C@@H](O)COc1ccc(CC(N)=O)cc1,inactive
9,CCC(CC)CC1(C(=O)Nc2ccccc2SC(=O)C(C)C)CCCCC1,inactive
10,CC(=O)c1ccc2c(c1)c1cc(C(C)=O)ccc1n2CCNC(C)C,0.525 µM (active)
11,OC[C@@H](O)[C@@H](O)[C@H](O)[C@H](O)CO,inactive
12,CCNCCc1ccc(CN(CC)c2cc(OC)ccc2[C@@H]2CCc3cc(O)ccc3C2)cc1,2.95 µM (active)
13,CCC(C)(CN(C)C)OC(=O)c1ccccc1 (centres undefined),inactive
14,CC(/C=C/[C@@H]1C[C@]1(C)c1ccc2c(c1)C(C)(C)CCC2(C)C)=C\C(=O)O,0.468 µM (active)
15,COc1ccc(N2C(=O)N(c3c(C)cccc3Cl)Cc3cnc(Nc4ccc(C5CCN(C)CC5)cc4OC)nc32)nc1,1.48 µM (active)
16,Cc1ccc(C(=O)Nc2ccc(CN3CCN(C)CC3)c(C(F)(F)F)c2)cc1C#Cc1cnc2[nH]ncc2c1,inactive
17,CCN1C(=O)N2Cc3cc(OC)cc(OC)c3[C@@H](C)C=C2C12CCN(Cc1cc(C)cc(C)c1)CC2,14.8 µM (active)
18,O=C(Nc1cc(Oc2cc(F)c(NC(=O)C3(C(=O)Nc4ccc(F)cc4)CC3)cc2F)ccn1)C1CC1,25.9 nM (active) and 66.1 nM (active)
19,CC(C)Oc1ccc(-c2nn([C@@H](C)c3oc4ccc(F)cc4c(=O)c3-c3cccc(F)c3)c3ncnc(N)c23)cc1F,11.8 µM (active)
20,CC(=O)O[C@H]1CC[C@@]2(C)C(=CC[C@@H]3[C@@H]2CC[C@]2(C)C(C(C)=O)=CC[C@@H]32)C1,inactive

row,SMILES,Potency
1,CC(C)Cc1ccc([C@@H](C)C(=O)NS(C)(=O)=O)cc1,inactive
2,Cc1cc(C(C#N)c2ccc(Cl)cc2)c(Cl)cc1NC(=O)c1cc(I)cc(I)c1O (centres undefined),18.8 µM (active) and 23.1 µM (active)
3,Cc1c(N(C)C)c(=O)n(-c2ccccc2)n1C,inactive
4,CC(C)N(CCC(=O)c1ccc2ccccc2c1)Cc1ccccc1,2.95 µM (active) and 1.84 µM (active)
5,CN=C(NC#N)NCCSCc1csc(N=C(N)N)n1,inactive
6,CCCCOC(=O)c1ccc(O)cc1,inactive
7,C[C@@H](O)[C@@H](C)Oc1nc(Nc2ccc(S(=N)(=O)C3CC3)cc2)ncc1C(F)(F)F (some centres undefined),11.8 µM (active)
8,COc1cc2c(Oc3ccc4[nH]c(C)cc4c3F)ccnc2cc1OCC1(N)CC1,4.17 µM (active)
9,NC(=O)c1nc(F)c[nH]c1=O,inactive
10,CC(=O)OC[C@H]1O[C@@](COC(C)=O)(O[C@H]2O[C@H](COC(C)=O)[C@@H](OC(C)=O)[C@H](OC(C)=O)[C@H]2OC(C)=O)[C@@H](OC(C)=O)[C@@H]1OC(C)=O,inactive
11,Cc1c(F)ccc(C(=O)Nc2cc([N+](=O)[O-])ccc2N2CCN(C)CC2)c1Cl,2.91 µM (active)
12,Cc1onc(-c2c(Cl)cccc2Cl)c1C(=O)N[C@@H]1C(=O)N2[C@@H]1SC(C)(C)[C@@H]2C(=O)O,inactive
13,COc1ccc(-c2cc(C(O)C3CCCCN3)c3ccccc3n2)cc1 (centres undefined),1.66 µM (active)
14,N#Cc1cc2cc(CN3CCC(Nc4ncnc5sc(CC(F)(F)F)cc45)CC3)c(O)cc2n1Cc1cn[nH]c1,1.32 µM (active)
15,CNCc1ccc(-c2cc(-c3nc(-c4ccc(S(=O)(=O)C(C)C)cc4)cnc3N)on2)cc1,0.326 µM (active)
16,C=C1/C(=C\C=C2/CCC[C@]3(C)[C@@H]([C@H](C)CCCC(C)(C)O)CC[C@@H]23)C[C@@H](O)C[C@@H]1O,1.48 µM (active)
17,CN(C)CCCSc1ccccc1NC(=O)/C=C/c1ccccc1,inactive
18,O=C1CC(c2c[nH]c3ccc(F)cc23)C(=O)N1 (centres undefined),inactive
19,Clc1ccc(-c2nc3sccn3c2/C=N/OCc2ccc(Cl)c(Cl)c2)cc1,inactive
20,CC(C)(C)NCC(O)COc1cccc2c1CCC(=O)N2 (centres undefined),inactive
